PubChem BioAssay (NCATS)
Where “and” joins values, the source holds several entries; their conditions need not be identical. Equal values may be shown once. Unmarked numbers belong to inactive results. Records with an inconclusive call do not appear. A call without a number means that no potency is given here. Calls of active or inactive are those of the source. Unless noted, the call rests on the fitted dose curve; in most records, active means well fitted curve in the direction sought with a large enough effect; inconclusive means small, poorly fitted or top-dose-only effect, or another doubt; inactive means no such curve, though single readings can be large; an effect the other way counts as inactive or inconclusive.

Tests used:
[1] = Cell Viability - BJ (AID 421; calls by dose curve;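 further: potency means the concentration at half of the fitted maximal effect; cells exposed to compound for 40 hours at 37 °C before readout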); settings: BJ fibroblast viability, qHTS
In short: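 Luminescent ATP signal (CellTiter-Glo, 20 min at room temperature) served as the read-out of viable BJ cells after 40 hours of compound treatment. Responses were scaled between DMSO and 100 uM tamoxifen, and AC50 values were obtained by Hill modeling.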

[2] = Cell Viability - Jurkat (AID 426;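 active means dose-dependent loss of cell ATP signal giving a full or clear fitted curve, ranked by lower potency value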; further: potency means the concentration at half of the fitted maximal effect); settings: qHTS
In short: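 Jurkat (clone E6-1, human T-cell leukemia) cells, 5000/well in complete medium, were exposed to compound for 40 hr at 37 °C. Viability was read as intracellular ATP by CellTiter-Glo luminescence; AC50 came from Hill fits of concentration-response data.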

[3] = Cell Viability - Hek293 (AID 427;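 active means compounds whose dose-response curve shows a full or clear partial loss of cell viability, called from curve shape rather than a numeric limit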;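 further: potency means the concentration at half of the fitted maximal effect; cells exposed to compound for 40 hours at 37 °C before reading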); settings: qHTS
In short: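 Luminescent ATP read-out (CellTiter-Glo, 20 min RT) after 40 hr compound exposure at 37 °C in complete medium. Signal normalized to DMSO (basal) and 100 uM tamoxifen (100% inhibition); concentration-response fitted with the standard Hill equation to give AC50.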

[4] = Cell Viability - MRC5 (AID 434; calls by dose curve;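 further: potency means the concentration at half of the fitted maximal effect; potency reflects cytotoxicity seen as loss of intracellular ATP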); settings: MRC5 lung fibroblast viability, qHTS
In short: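 MRC5 normal human lung fibroblasts (1500/well) were treated with compounds for 40 hr at 37 °C in complete medium, and viable cells were measured as intracellular ATP by CellTiter-Glo luminescence. AC50 came from Hill fits, normalized to DMSO and 100 uM tamoxifen.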

[5] = Cell Viability - SK-N-SH (AID 435; calls by dose curve;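 further: potency means the concentration at half of the fitted maximal effect; compound exposure lasted 40 h at 37 °C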); settings: SK-N-SH neuroblastoma cell viability qHTS
In short: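 SK-N-SH neuroblastoma cells (1500/well) treated 40 h at 37 °C in complete medium; viability read as cellular ATP by CellTiter-Glo luminescence. Normalized to DMSO and 100 uM tamoxifen; AC50 from Hill fits of qHTS concentration-response.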

[6] = molecular target: Mitogen-activated protein kinase 10 (Mus musculus) (UniProt Q61831); assay: JNK3 AlphaScreen Assay (AID 530; active means well fitted curve in either direction with a large enough effect, not every such curve was filed as active;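 further: kinase came from lysate of stimulated human HepG2 cells; signal reports phosphorylation of biotinylated GST-cJun 1-79 at Ser73 with 10 µM ATP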); settings: JNK3 lysate, c-Jun phosphorylation; series mostly up to 57.1 µM
In short: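 JNK3 came from HepG2 lysates pre-activated with IL-1beta and TNF-alpha and phosphorylated biotinylated GST-cJun (1-79) at 10 uM ATP, pH 7.6, room temperature. Compounds were titrated. AlphaScreen signal used anti-phospho-cJun (Ser73) antibody.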

[7] = Cell Viability - H-4-II-E (AID 543); settings: H-4-II-E rat hepatoma viability; series mostly up to 92.2 µM; further: nearly all actives have a fitted effect of over 35% in size; further: potency means the concentration at half of the fitted maximal effect
In short: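 Rat hepatoma H-4-II-E cells (1500/well) were plated, incubated 5 hr at 37 °C, then exposed to compounds for 40 hr at 37 °C. Cellular ATP was read by CellTiter-Glo luminescence; AC50 came from Hill-equation fits of concentration-response data.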

[8] = Cell Viability - SH-SY5Y (AID 544); settings: SH-SY5Y neuroblastoma cell viability; series mostly up to 92.2 µM; further: nearly all actives have a fitted effect of over 55% in size; further: potency means the concentration at half of the fitted maximal effect
In short: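 Human neuroblastoma SH-SY5Y cells (1500/well) in complete medium were exposed to compounds for 40 hr at 37 °C; intracellular ATP was then quantified by CellTiter-Glo luminescence after 20 min at room temperature. AC50 came from Hill-equation concentration-response fits.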

[9] = Cell Viability - Mesenchymal (AID 546); settings: mesenchymal cells viability, qHTS; activity change, negative = cytotoxicity: at 91.7 µM (top of the series);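 further: cells exposed to compound for 40 hours before reading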; further: potency means the concentration at half of the fitted maximal effect
In short: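 Normal human renal glomerulus-derived kidney mesenchymal cells, 1000 per well in complete medium, were treated with compounds for 40 hr at 37 °C. Viability was read as intracellular ATP by CellTiter-Glo luminescence; AC50 values came from Hill-equation fits of qHTS concentration-response data.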

[10] = Cellular Toxicity (caspase-3) HUV-EC-C (AID 656); settings: HUV-EC-C cells, caspase-3 activation (apoptosis), vehicle = 0, 100 µM tamoxifen = 100%; series mostly up to 92.2 µM
In short: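 HUV-EC-C cells (1000/well) in complete medium, compound-treated 16 h at 37 °C; caspase-3/7 activity read by Caspase-Glo 3/7 luminescence. Normalized to DMSO (basal) and 100 uM tamoxifen (100%); AC50 from Hill-equation concentration-response fits.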

[11] = Cellular Toxicity (caspase-3) MRC-5 (AID 659); settings: MRC-5 cells, luminescence, normalized: DMSO 0%, 10 µM staurosporine 100%; series mostly up to 91.7 µM
In short: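 Luminescence from caspase-cleaved aminoluciferin substrate (Caspase-Glo 3/7, 1 hr RT) reports caspase 3/7 activity in MRC-5 lung fibroblasts after 16 hr compound exposure. Normalized to DMSO basal and 10 uM staurosporine as 100%; AC50 from Hill fits.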

[12] = Cellular Toxicity (caspase-3) Mesangial (AID 660); settings: mesangial cells, normalized: DMSO 0%, 100 µM tamoxifen 100%; series mostly up to 91.7 µM;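 further: cells exposed to compound for 16 h before the caspase read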
In short: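 Human renal glomerular mesangial cells (1000/well) were treated with compounds for 16 h at 37 °C in complete medium, then caspase 3/7 activity was read by Caspase-Glo luminescence. Data were normalized to DMSO and 100 uM tamoxifen; AC50 from Hill fits.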

[13] = Cellular Toxicity (caspase-3) Hek293 (AID 664); settings: HEK293 caspase-3 activation, DMSO = 0%, 100 µM tamoxifen = 100%; series mostly up to 92.2 µM;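 further: cells exposed to compound for 16 h at 37 °C before readout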
In short: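 HEK293 cells were exposed to compounds in complete medium for 16 hr at 37 °C, then caspase-3/7 activity was read by Caspase-Glo 3/7 luminescence after 20 min at room temperature. Data normalized to DMSO and 100 uM tamoxifen; AC50 from Hill fits.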

[14] = Cellular Toxicity (caspase-3) N2a (AID 665); settings: N2a cells, luminescence, normalized: DMSO 0%, 10 µM staurosporine 100%; series mostly up to 92.2 µM;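 further: compound exposure lasted 16 h at 37 °C before readout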
In short: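 Mouse N2a neuroblastoma cells (1500/well) were treated with compounds for 16 h at 37 °C, then caspase-3/7 activity was read by Caspase-Glo luminescence after 1 h at room temperature. Data were normalized to DMSO and 10 uM staurosporine; AC50 from Hill fits.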

[15] = Cellular Toxicity (caspase-3) NIH 3T3 (AID 666); settings: NIH 3T3 caspase-3 activation, apoptosis/toxicity, 0% DMSO, 100% is 100 µM tamoxifen; series mostly up to 92.2 µM;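 further: caspase signal read after 16 h compound exposure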
In short: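 Mouse NIH 3T3 fibroblasts (1000 cells/well) were treated with compound for 16 hr at 37°C in complete medium; caspase-3/7 activity was read by Caspase-Glo luminescence. Normalized to DMSO and 100 uM tamoxifen; AC50 from Hill fits.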

[16] = Cellular Toxicity (caspase-3) Renal Proximal Tubule (AID 667); settings: renal proximal tubule cells, primary cells freshly taken from rat, solvent-only wells 0%, staurosporine 100%; series mostly up to 91.7 µM;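 further: cells exposed to compound for 16 hours at 37 °C before detection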
In short: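 Freshly isolated primary rat kidney proximal tubule cells, 1000/well, treated 16 hr at 37 °C, then Caspase-Glo 3/7 luminescence after 1 hr. Normalized to DMSO and 10 uM staurosporine; AC50 from Hill fit.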

[17] = Cell Viability - LYMP1-002 - Assay at 16 hr (AID 948); settings: LYMP1-002 lymphoblastoid cell viability; series mostly up to 92.2 µM; further: potency means the concentration at half of the fitted maximal effect
In short: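 LYMP1-002 human lymphoblastoid cells, 2500/well, were treated with compounds for 16 hr at 37 C in complete medium. Viability was read as intracellular ATP by CellTiter-Glo luminescence, and AC50 was derived from a Hill fit to concentration-response data.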

[18] = qHTS Assay for Identification of Small Molecule Inducers of Hypoxia Response (AID 2120; active means well fitted curve in the direction sought with a large enough effect in the signal ratio, with a control signal flat, not every such curve was filed as active; the % refers to the signal ratio); settings: hypoxia response reporter cells, beta-lactamase ratio readout; series mostly up to 104 µM
In short: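 HRE-beta-lactamase reporter in CellSensor HRE-bla ME-180 cells, 2500 cells/well in Opti-MEM with 0.5% dialyzed FBS; compounds tested as titration series, 17 h at 37 degrees C. CCF4 substrate 2.5 h at room temperature; AC50 from 460/530 nm ratio.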

[19] = molecular target: Peroxisome proliferator-activated receptor alpha (Homo sapiens) (UniProt Q07869); assay: qHTS assay for small molecule agonists of the peroxisome proliferator-activated receptor alpha (PPARalpha) signaling pathway (AID 651778); settings: PathHunter PPARalpha complementation, chemiluminescence, 6 h; max response: active compounds read high
In short: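 Cells plated at 2,000/well and held overnight at 37 C, 5% CO2, then compound added by pin tool for 6 hr; after PathHunter detection reagent and 60 min at room temperature, chemiluminescence from enzyme complementation was read.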

[20] = qHTS assay for small molecule agonists of the antioxidant response element (ARE) signaling pathway measured by Nrf2-dependant transcriptional activity - cell viability counter screen (AID 720653; active means well fitted curve in the direction sought with a large enough effect in the repeat runs; an effect the other way counts as inactive or inconclusive; further: potency means the concentration at half of the fitted maximal effect); settings: ARE-bla HepG2 viability, CellTiter-Glo ATP luminescence, 16 h; max response: active compounds read low
In short: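 ARE-bla HepG2 cells (2,000/well) rested 5 hrs at 37C/5% CO2, then exposed to compounds in DMSO for 16 hrs. Viability was read in the same wells as intracellular ATP by luminescence, 30 min at room temperature after reagent addition.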

Sequence of Peroxisome proliferator-activated receptor alpha (Homo sapiens) (Q07869 whole entry, looked up): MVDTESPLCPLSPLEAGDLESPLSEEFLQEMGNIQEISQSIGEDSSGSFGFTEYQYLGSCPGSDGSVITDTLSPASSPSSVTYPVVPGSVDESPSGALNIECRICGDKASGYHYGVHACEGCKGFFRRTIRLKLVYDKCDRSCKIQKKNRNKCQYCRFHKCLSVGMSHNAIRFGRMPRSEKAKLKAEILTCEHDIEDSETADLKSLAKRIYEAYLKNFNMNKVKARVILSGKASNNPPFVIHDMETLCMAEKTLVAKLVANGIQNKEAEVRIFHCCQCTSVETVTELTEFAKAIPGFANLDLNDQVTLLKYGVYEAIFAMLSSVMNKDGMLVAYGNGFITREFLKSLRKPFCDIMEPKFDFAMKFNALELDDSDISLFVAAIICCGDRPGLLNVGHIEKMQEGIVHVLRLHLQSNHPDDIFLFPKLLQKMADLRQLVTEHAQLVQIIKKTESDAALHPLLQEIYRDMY

CCCCCCCCO
Potency [1]: > 92 µM
Potency [2]: > 92 µM
Potency [3]: > 92 µM
Potency [4]: > 92 µM
Potency [5]: > 92 µM
Potency [6]: inactive
Potency [7]: inactive
Potency [8]: inactive
activity change, negative = cytotoxicity [9]: -3.19%
outcome [10]: inactive
outcome [11]: inactive
outcome [12]: inactive
outcome [13]: inactive
outcome [14]: inactive
outcome [15]: inactive
outcome [16]: inactive
Potency [17]: inactive
outcome [18]: inactive
max response [19]: 2.47% and -5.18% and -0.424%
max response [20]: -1.13% and 11.2% and -1.97%

C=CCOC(=O)c1ccccc1C(=O)OCC=C
Potency [1]: > 92 µM
Potency [2]: > 92 µM
Potency [3]: > 92 µM
Potency [4]: > 92 µM
Potency [5]: > 92 µM
Potency [6]: inactive
Potency [7]: inactive
Potency [8]: inactive
activity change, negative = cytotoxicity [9]: -9.3%
outcome [10]: inactive
outcome [11]: inactive
outcome [12]: inactive
outcome [13]: inactive
outcome [14]: inactive
outcome [15]: inactive
outcome [16]: inactive
Potency [17]: inactive
outcome [18]: inactive
max response [19]: 16.2% and -0.609%
max response [20]: -21% and -8.82%

O=[N+]([O-])c1cccc(Cl)c1Cl
Potency [1]: > 92 µM
Potency [2]: > 92 µM
Potency [3]: > 92 µM
Potency [4]: > 92 µM
Potency [5]: > 92 µM
Potency [6]: inactive
Potency [7]: inactive
Potency [8]: inactive
activity change, negative = cytotoxicity [9]: 4.81%
outcome [10]: inactive
outcome [11]: inactive
outcome [12]: inactive
outcome [13]: inactive
outcome [14]: inactive
outcome [15]: inactive
outcome [16]: inactive
Potency [17]: inactive
outcome [18]: inactive
max response [19]: -3.44% and -1.57%
max response [20]: 3.32% and 9.85%

Cc1c(N=C=O)cccc1N=C=O
Potency [1]: > 92 µM
Potency [2]: > 92 µM
Potency [3]: > 92 µM
Potency [4]: > 92 µM
Potency [5]: > 92 µM
Potency [6]: inactive
Potency [7]: inactive
Potency [8]: inactive
activity change, negative = cytotoxicity [9]: -3.51%
outcome [10]: inactive
outcome [11]: inactive
outcome [12]: inactive
outcome [13]: inactive
outcome [14]: inactive
outcome [15]: inactive
outcome [16]: inactive
Potency [17]: inactive
outcome [18]: inactive
max response [19]: -4.58% and -0.661%
max response [20]: 0.551% and 0.668%

COC(=O)c1ccc(C=O)cc1
Potency [1]: > 92 µM
Potency [2]: > 92 µM
Potency [3]: > 92 µM
Potency [4]: > 92 µM
Potency [5]: > 92 µM
Potency [6]: inactive
Potency [7]: inactive
Potency [8]: inactive
activity change, negative = cytotoxicity [9]: -7.99%
outcome [10]: inactive
outcome [11]: inactive
outcome [12]: inactive
outcome [13]: inactive
outcome [14]: inactive
outcome [15]: inactive
outcome [16]: inactive
Potency [17]: inactive
outcome [18]: inactive
max response [19]: -7.41% and -4.28%
max response [20]: -1.73% and -0.32%

NC1=NC(S)C2N=CN=C2N1 (stereo unspecified)
Potency [1]: 0.218 µM (active)
Potency [2]: 0.0486 µM (active)
Potency [3]: 1.39 µM (active)
Potency [4]: > 92 µM
Potency [5]: 0.182 µM (active)
Potency [6]: inactive
Potency [7]: 0.398 µM (active)
Potency [8]: 12.6 µM (active)
Potency [9]: 0.251 µM (active)
outcome [10]: inactive
outcome [11]: inactive
outcome [12]: inactive
outcome [13]: inactive
outcome [14]: inactive
outcome [15]: inactive
outcome [16]: inactive
Potency [17]: 12.6 µM (active)
outcome [18]: inactive
max response [19]: -3.14%
Potency [20]: 5.01 µM (active)

CCCN(CCC)C(=O)SCC
Potency [1]: > 92 µM
Potency [2]: > 92 µM
Potency [3]: > 92 µM
Potency [4]: > 92 µM
Potency [5]: > 92 µM
Potency [6]: inactive
Potency [7]: inactive
Potency [8]: inactive
activity change, negative = cytotoxicity [9]: 5.65%
outcome [10]: inactive
outcome [11]: inactive
outcome [12]: inactive
outcome [13]: inactive
outcome [14]: inactive
outcome [15]: inactive
outcome [16]: inactive
Potency [17]: inactive
outcome [18]: inactive
max response [19]: -2.51% and -1.87%
max response [20]: -4.11% and 2.96%

Clc1cc(Cl)c(Cl)cc1Cl
Potency [1]: > 92 µM
Potency [2]: > 92 µM
Potency [3]: > 92 µM
Potency [4]: > 92 µM
Potency [5]: > 92 µM
Potency [6]: inactive
Potency [7]: inactive
Potency [8]: inactive
activity change, negative = cytotoxicity [9]: 9.51%
outcome [10]: inactive
outcome [11]: inactive
outcome [12]: inactive
outcome [13]: inactive
outcome [14]: inactive
outcome [15]: inactive
outcome [16]: inactive
Potency [17]: inactive
outcome [18]: inactive
max response [19]: -0.154% and -0.267%
max response [20]: 2.91% and 4.61%

COc1ccc2[nH]cc(CCNc3ncncc3-c3cccc(C#N)c3)c2c1
Potency [6]: inactive

CC(C)=CCCC(C)CCO (stereo unspecified)
Potency [1]: > 92 µM
Potency [2]: > 92 µM
Potency [3]: > 92 µM
Potency [4]: > 92 µM
Potency [5]: > 92 µM
Potency [6]: inactive
Potency [7]: inactive
Potency [8]: inactive
activity change, negative = cytotoxicity [9]: 5.35%
outcome [10]: inactive
outcome [11]: inactive
outcome [12]: inactive
outcome [13]: inactive
outcome [14]: inactive
outcome [15]: inactive
outcome [16]: inactive
Potency [17]: inactive
outcome [18]: inactive
max response [19]: -8.23% and 0.206%
max response [20]: -2.24% and -1.77%
